Our source for the outcome and AC50 values is PubChem BioAssay (EPA / NIEHS).

Active and inactive are the calls of the source. How the source made its calls: active means hit-call score of the fitted dose curve at least 0.9, where 1 is the maximum; inactive means score below 0.9.

Read-out in this test: Thrombomodulin, THBD (gene 7056)
Briefly: BSK_3C_Thrombomodulin: BioMAP Diversity Plus: 3C Assay for Thrombomodulin Biomarker Activity (AID 2283029). As to conditions: primary human endothelial cells (HUVEC); actives raise or lower the signal. The procedure, abridged:
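Primary human umbilical vein endothelial cells (3C system) were exposed to chemical for 24 h, then thrombomodulin levels were measured by ELISA. Activity was fitted bidirectionally against the DMSO negative control as baseline.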
With `Cc1cccc2ccccc12`, the result was inactive.
Still for that read-out and setting: next, `CCO[Si](CCCNC(N)=O)(OCC)OCC`: “inactive”.
In the case of `Clc1ccccc1C(c1ccccc1)(c1ccccc1)n1ccnc1`, the AC50 (as a rule, the midpoint of the concentration-response curve, whichever way the signal moves) is 8.39 µM (active).
With `c1ccc2n[nH]nc2c1`, the outcome was inactive.
Same read-out and setting: next, `Cc1ccc(C(C)C)cc1`: “inactive”.
As for `NC(=O)c1nc(-c2cccc(-c3cc(F)ccc3OCC(F)(F)C(F)(F)F)c2)n[nH]1`, the AC50 was 11.7 µM (active).
Same read-out and setting: as for `NCc1cccc(C2CCN(C(=O)c3ccc(C#Cc4ccccc4F)o3)CC2)c1`, the figure is 12.7 µM (active).
For `CCCCOC(=O)CC(CC(=O)OCCCC)(OC(C)=O)C(=O)OCCCC`, the outcome was inactive.
For `CN(C)c1ccc(C(=C2C=CC(=[N+](C)C)C=C2)c2ccc(N(C)C)cc2)cc1`, the concentration at half-maximal activity (AC50) was 3.97 µM (active).
In the case of `CCCCCCCC[Si](OCC)(OCC)OCC`, the AC50 is 21 µM (active).
Turning to `Cc1occc1C(=O)Nc1ccc(C(=O)N2CCC(F)(F)/C(=C\C(=O)N3CCC(N4CCCCC4)CC3)c3ccccc32)cc1`, the outcome was inactive.
The same measure, in the same setting: as for `Cc1c2ccccc2c(C)c2c1ccc1ccccc12`, the entry is “inactive”.
Still for that read-out and setting: next, `O=C=NCCCCCCN=C=O`: “inactive”.
With `Cc1oc2c(NC(=O)c3c(Cl)cccc3Cl)cccc2c1C(C)(C)O`, the half-maximal activity concentration (AC50) is 11.8 µM (active).
Still for that read-out and setting: as for `CCCCCCCCCCCC[N+](C)(C)C`, the figure is 5.28 µM (active).
On to `O=CCCCC=O`, for which the outcome was inactive.
Still for that read-out and setting: next, `CC[C@H](NC(=O)c1cc(F)ccc1NS(=O)(=O)c1cccc2cccnc12)c1ccccc1`: “inactive”; `CC(C)(C)c1cc(/C=C2\SC(N)=NC2=O)cc(C(C)(C)C)c1O`: “inactive”; `CCCCCCCCCC(=O)O`: “inactive”.
Turning to `CC(C)(C)c1csc(-c2cc3cc(OCc4ccccc4CC(=O)O)ccc3o2)n1`, the result was inactive.
